Where “and” joins values, the source holds several entries; their conditions need not be identical. Identical values can stand only once. Inconclusive results are not listed. Calls of active or inactive are those of the source. Rule as the data show it, unless noted: active = parasite load remaining mostly below about 12% (no sharp cut-off); inactive = mostly above about 10%.

From PubChem BioAssay come the findings set out here.

Assay [1] is described as follows: compounds altering viability of human ES cells (AID 493140; call rule not given here;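 also: cells exposed to compounds for four days before counting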). As to conditions: human embryonic stem cell survival screen; stronger effect = higher value.
Assay [2] is described as follows: P. berghei load reduction in hepatocytes – cell-based, HepG2, luciferase luminescence, HepG2 viability, primary screen (AID 624349).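 Also: 100% = mean of DMSO negative control wells on the same plate.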 Particulars: P. berghei liver stage in HepG2, luciferase luminescence, concentration not given here; parasite load remaining: stronger effect = lower value; viability: measured here: HepG2 viability without parasites.
Assay [3] can be described thus: Wnt pathway potentiators raising nuclear beta-catenin – imaging, WNT3A-conditioned medium, mouse C2C12, NPC library, primary screen (AID 1117326; in the data active = nuclear beta-catenin stimulation mostly above about 4.2%, no sharp cut-off; inactive = mostly below about 10%). As to conditions: stronger effect = higher value.
A short description of assay [4]: stimulators of insulin release from INS-1E, primary screen, cell-based, 5 mM glucose, NPC library (AID 1117329;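 active = compound raises insulin release from rat beta cells at 5 mM glucose, no numeric limit stated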). Particulars: rat INS-1E insulin secretion, at 10 µM, stronger effect = higher value.
The nature of assay [5]: growth inhibition of GSK3B-pretreated HCT116 cells – cell-based, CellTiter-Glo, 0.2 to 20 µM (AID 1117336;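 active = compounds lowering colon cancer cell viability after pretreatment blocking the GSK3B kinase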). Particulars: HCT116 viability after GSK3B inhibitor, at 20 µM, stronger effect = higher value. In general terms: In ATP-based viability assays light output follows the ATP content of the culture.
Assay [6] can be described thus: inhibition of endothelial tube formation, primary screen, imaging, VEGF stimulated, CD31 staining, tube area, NPC library (AID 1117340;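 active = compound that reduces growth-factor-driven endothelial tube area in a mixed cell culture, no cutoff stated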). Particulars: VEGF-stimulated ADSC/ECFC co-culture, at 10 µM, stronger effect = higher value.
Assay [7] in a line: GLP1 release stimulators, primary, NCI-H716, NPC library (AID 1117341;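 active = compound raises GLP1 secretion from the human gut endocrine cells, with no numeric limit stated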). As to conditions: NCI-H716 cells, at 10 µM, stronger effect = higher value.
Assay [8] can be described thus: HCT116 colon cancer cell growth inhibition, primary screen, CellTiter-Glo luminescence, NPC library (AID 1117342;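 active = compounds that lower survival of HCT116 colon cancer cells in the luminescence readout, no numeric limit stated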). As to conditions: at 20 µM (top of the series).
A short description of assay [9]: reduced SW480 viability measured with CellTiter-Glo, NPC library, primary (AID 1117343;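 active = compounds that lower viability of the colon cancer cells in the luminescence readout, with no numeric limit stated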). Particulars: CellTiter-Glo luminescence; at 20 µM (top of the series) unless noted.
Assay [10] can be described thus: NPC library primary testing for decreased DLD-1 cell viability via CellTiter-Glo (AID 1117346;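 active = compounds that lower survival of DLD-1 colon cancer cells in the luminescence readout, no cutoff given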). As to conditions: DLD-1 viability, CellTiter-Glo luminescence; at 20 µM (top of the series).
Assay [11] in a line: viability loss with induced miR-34 in A549 – imaging, A549 dox-inducible miR-34, nuclei and caspase counts, primary screen (AID 1347080;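 active = compounds whose cell count with miR-34 switched on is under 0.7 times the count with it off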). Particulars: A549 miR-34 inducible, Hoechst nuclei count, 48 h.
Assay [12] can be described thus: MELAS cybrid and Rieske KO viability enhancers – cell-based, MELAS cybrids, Rieske KO mouse fibroblasts, CellTiter-Glo, primary screen (AID 1508586;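 active = mean z-score across replicates of 1.96 or higher in either the MELAS or the Rieske mutant cell line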;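 also: z relative to plate mean and SD of compound and empty wells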). As to conditions: low glucose.
Assay [13] addresses NAD(+) hydrolase SARM1 (Homo sapiens) (UniProt Q6SZW1). As to the kind of experiment: blocking NAD cleavage by SARM1 SAM-TIR – cell lysate, NAD-Glo luminescence (AID 1508614;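 active = compound whose remaining NAD level is above about 45 nM, limit read from the data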;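 also: higher remaining NAD means stronger inhibition of SARM1 NADase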). As to conditions: SAM-TIR HEK293T lysate NADase, at 1 µM, stronger effect = higher value.
Assay [14] has as its target ATP-dependent translocase ABCB1 (Homo sapiens) (UniProt P08183). As to the kind of experiment: P-glycoprotein substrate transport blockade – cell-based (AID 377; in the data active = fluorescence slope change above about 50%). Particulars: MDR1-expressing cells, fluorescent substrate accumulation slope; stronger effect = higher value; concentration not given here.
[15] abbreviates: stronger effect = lower value, cell number ratio, induced over uninduced.
Where [16] appears, read: measured here: relative caspase fold change +Dox/-Dox.
The mark [17] stands for this setting: measured here: total cells with miR-34 induction, stronger effect = lower value.
Setting [18] is: measured here: total cells without miR-34 induction.
[19] abbreviates: MELAS cybrid survival, CellTiter-Glo 48 h, stronger effect = higher value.
The mark [20] stands for this setting: Rieske KO mouse fibroblast survival, CellTiter-Glo 72 h.

Sequence of NAD(+) hydrolase SARM1 (Homo sapiens) (Q6SZW1 whole entry, looked up): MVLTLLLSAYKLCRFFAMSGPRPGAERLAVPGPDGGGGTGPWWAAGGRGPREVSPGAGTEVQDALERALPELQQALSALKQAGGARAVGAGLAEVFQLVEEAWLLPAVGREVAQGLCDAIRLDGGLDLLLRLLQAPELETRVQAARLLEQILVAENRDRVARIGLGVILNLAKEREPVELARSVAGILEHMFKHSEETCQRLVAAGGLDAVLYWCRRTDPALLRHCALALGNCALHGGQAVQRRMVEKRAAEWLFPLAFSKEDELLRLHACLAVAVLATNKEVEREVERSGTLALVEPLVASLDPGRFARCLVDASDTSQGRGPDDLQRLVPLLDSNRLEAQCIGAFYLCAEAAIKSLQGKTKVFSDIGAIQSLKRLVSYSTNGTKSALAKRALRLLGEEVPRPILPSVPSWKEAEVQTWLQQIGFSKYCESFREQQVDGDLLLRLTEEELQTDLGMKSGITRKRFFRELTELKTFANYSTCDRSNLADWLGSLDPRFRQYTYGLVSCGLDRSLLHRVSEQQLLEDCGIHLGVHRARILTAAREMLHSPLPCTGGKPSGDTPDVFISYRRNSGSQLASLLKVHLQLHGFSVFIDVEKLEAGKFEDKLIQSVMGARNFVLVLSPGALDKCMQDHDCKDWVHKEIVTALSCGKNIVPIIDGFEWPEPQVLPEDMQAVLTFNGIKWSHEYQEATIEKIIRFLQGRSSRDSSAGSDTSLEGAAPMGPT
Sequence of ATP-dependent translocase ABCB1 (Homo sapiens) (P08183 whole entry, looked up): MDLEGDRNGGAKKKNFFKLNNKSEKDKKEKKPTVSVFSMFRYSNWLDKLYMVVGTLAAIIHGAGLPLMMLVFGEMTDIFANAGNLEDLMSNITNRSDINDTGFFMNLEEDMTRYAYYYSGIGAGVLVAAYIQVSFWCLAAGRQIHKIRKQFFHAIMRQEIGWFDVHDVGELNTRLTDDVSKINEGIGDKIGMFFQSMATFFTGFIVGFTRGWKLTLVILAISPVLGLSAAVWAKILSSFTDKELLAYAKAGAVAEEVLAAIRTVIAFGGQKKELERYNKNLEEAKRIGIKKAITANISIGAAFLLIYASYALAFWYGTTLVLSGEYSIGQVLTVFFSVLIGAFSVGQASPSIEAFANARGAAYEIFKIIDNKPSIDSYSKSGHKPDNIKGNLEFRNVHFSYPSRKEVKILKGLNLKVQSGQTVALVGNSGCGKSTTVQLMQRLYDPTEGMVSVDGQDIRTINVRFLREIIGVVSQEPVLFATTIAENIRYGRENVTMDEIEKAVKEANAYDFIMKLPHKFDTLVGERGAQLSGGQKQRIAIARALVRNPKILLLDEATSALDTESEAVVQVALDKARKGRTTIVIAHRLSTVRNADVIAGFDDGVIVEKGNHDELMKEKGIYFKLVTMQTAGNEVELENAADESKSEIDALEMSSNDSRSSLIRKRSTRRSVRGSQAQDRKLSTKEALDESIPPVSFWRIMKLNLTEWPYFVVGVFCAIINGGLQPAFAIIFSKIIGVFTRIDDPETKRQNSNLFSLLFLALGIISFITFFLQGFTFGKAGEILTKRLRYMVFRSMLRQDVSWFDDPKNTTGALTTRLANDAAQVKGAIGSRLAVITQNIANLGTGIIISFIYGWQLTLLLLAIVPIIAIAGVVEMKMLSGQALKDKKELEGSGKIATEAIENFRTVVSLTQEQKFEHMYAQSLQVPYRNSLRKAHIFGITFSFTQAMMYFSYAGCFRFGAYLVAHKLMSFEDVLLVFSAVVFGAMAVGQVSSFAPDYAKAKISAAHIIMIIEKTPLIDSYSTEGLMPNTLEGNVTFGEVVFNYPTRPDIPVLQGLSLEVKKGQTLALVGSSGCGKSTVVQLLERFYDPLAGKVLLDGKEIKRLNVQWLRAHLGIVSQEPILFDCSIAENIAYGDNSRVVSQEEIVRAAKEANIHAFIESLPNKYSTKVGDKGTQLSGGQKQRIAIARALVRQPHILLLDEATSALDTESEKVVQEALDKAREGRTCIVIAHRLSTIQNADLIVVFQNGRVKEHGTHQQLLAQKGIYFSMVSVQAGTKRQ

As a reminder, the viability is a read-out of living cells in per cent, often relative to untreated cells. On to `CCC(C)(CN(C)C)OC(=O)c1ccccc1` (stereo unspecified), for which the survival in assay [1] was 26.8 (inactive). Further, in assay [2], the parasite load remaining was 38.1% (inactive) and 188% (inactive). Also, the viability in assay [2] was 56.2% and 90.3%. Also, the nuclear beta-catenin stimulation in assay [3] (at 10 µM) was -2.1% (inactive); in assay [3] (stimulation, at 2 µM), -1.6%. Besides, the insulin secretion stimulation in assay [4] is 3% (inactive). Also, the viability decrease in assay [5] is -25.9% (inactive). Moreover, the tube area decrease in [6] was -3.6% (inactive). The GLP1 secretion stimulation in assay [7] was -1.9% (inactive). The inhibition of viability in [8] is -6.83% (inactive). The viability decrease (inhibition) is 7.2% (inactive) in assay [9] and -17.6% (inactive) in [10]. Moreover, the fold change in [11] (setting [15]) is 0.964 (inactive); in [11] (setting [16]) it was 0.9. The cell count in assay [11] (setting [17]) worked out at 8680; in [11] (setting [18]), 9000. The z-score is 0.476 (inactive) in assay [12] (setting [19]) and -0.277 in assay [12] (setting [20]).
For the compound `CN(CCCCCCCCCCN(C)C(=O)Oc1cccc([N+](C)(C)C)c1)C(=O)Oc1cccc([N+](C)(C)C)c1`, the parasite load remaining in assay [2] was 77.5% (inactive). In addition, the viability in assay [2] was 106%. In addition, the nuclear beta-catenin stimulation in assay [3] (at 10 µM) is -0.9% (inactive); in [3] (stimulation, at 2 µM) it was -0.7%. Also, in assay [4], the insulin secretion stimulation is 2.2% (inactive). Moreover, the viability decrease in [5] was 30.1% (inactive). In addition, in assay [6], the tube area decrease was -9.4% (inactive). Further, the GLP1 secretion stimulation in assay [7] was -4.4% (inactive). In addition, the inhibition of viability in assay [8] is 57.4% (active). Moreover, the viability decrease (inhibition) in assay [9] was 39.3% (inactive); in assay [10], 10.2% (inactive). Further, the fold change in assay [11] (setting [15]) was 0.802 (inactive); in assay [11] (setting [16]), 1.05. For the same compound, the values for the cell count in assay [11] (setting [17]) and in assay [11] (setting [18]) were 8660 and 10800, respectively. Also, the z-score is -1.21 (inactive) in [12] (setting [19]) and -0.227 in assay [12] (setting [20]).
Regarding `CCC(=O)c1ccc(O)cc1`, the nuclear beta-catenin stimulation in assay [3] (at 10 µM) is 2.6% (inactive); in assay [3] (stimulation, at 2 µM), -0.5%. Moreover, in assay [4], the insulin secretion stimulation was 0.1% (inactive). The viability decrease in assay [5] was 8.05% (inactive). For the same compound, in assay [6], the tube area decrease is 5.9% (inactive). In addition, the GLP1 secretion stimulation in assay [7] is -2.3% (inactive). Further, the inhibition of viability in [8] was 16.7% (inactive). In addition, the viability decrease (inhibition) in assay [9] is 60.1% (active); in assay [10] it was 25.2% (inactive). Further, the fold change is 0.903 (inactive) in assay [11] (setting [15]) and 0.966 in assay [11] (setting [16]). The cell count was 7980 in assay [11] (setting [17]) and 8840 in assay [11] (setting [18]). For the same compound, the remaining NAD in assay [13] was 10 nM (inactive).
Take `C[C@]12CC[C@H]3[C@@H](CCC4=CC(=O)CC[C@@]43C)[C@@H]1CC[C@@H]2C(=O)CO`: the survival in [1] was 2.75 (inactive). The parasite load remaining in assay [2] was 95.4% (inactive). Besides, the viability in assay [2] came out at 96.9%. The nuclear beta-catenin stimulation in assay [3] (at 10 µM) was 3.8% (inactive); in assay [3] (stimulation, at 2 µM), 5.6%. Besides, the insulin secretion stimulation in [4] was 0.8% (inactive). Also, the viability decrease in [5] was -35.8% (inactive). Moreover, in assay [6], the tube area decrease is 34.3% (inactive). In addition, the GLP1 secretion stimulation in assay [7] is 2.7% (inactive). Further, the inhibition of viability in assay [8] was 27.8% (inactive). In addition, the viability decrease (inhibition) was 23.6% (inactive) in assay [9] and 8.8% (inactive) in [10]. The fold change was 0.793 (inactive) in assay [11] (setting [15]) and 1.3 in [11] (setting [16]). In addition, the cell count in assay [11] (setting [17]) was 7560; in assay [11] (setting [18]), 9530. Besides, the z-score is -0.237 (inactive) in assay [12] (setting [19]) and 0.173 in [12] (setting [20]).
For `Cc1c(-c2ccccc2)oc2c(C(=O)OCCN3CCCCC3)cccc2c1=O`, in [14], the fluorescence slope change was 112% (active). Also, the survival in assay [1] was 21.4 (inactive). The parasite load remaining in assay [2] was 46% (inactive) and 89.3% (inactive). Further, the viability in assay [2] was 49.7% and 89.5%. Further, the nuclear beta-catenin stimulation in [3] (at 10 µM) was -2.4% (inactive); in assay [3] (stimulation, at 2 µM) it was -1%. In assay [4], the insulin secretion stimulation was 2.9% (inactive). Besides, the viability decrease in [5] is -5.1% (inactive). Also, the tube area decrease in assay [6] was 19.4% (inactive). In addition, the GLP1 secretion stimulation in assay [7] was -5.1% (inactive). In addition, the inhibition of viability in assay [8] is 5.5% (inactive). Besides, the viability decrease (inhibition) is 4.4% (inactive) in assay [9] and -0.8% (inactive) in assay [10]. Also, the fold change is 0.916 (inactive) and 1.06 (inactive) in assay [11] (setting [15]); 1.01 and 0.699 in assay [11] (setting [16]). Moreover, the cell count is 8120 and 9090 in [11] (setting [17]); 8860 and 8560 in assay [11] (setting [18]). In addition, the z-score in [12] (setting [19]) was -0.232 (inactive) and 0.0828 (inactive); in assay [12] (setting [20]) it was -0.166 and -0.00233.
